IL1B secr inh = inflammasome signaling inhibition, IL-1 beta readout | THP-1 LPS/ATP IL-1B secretion, AlphaLISA, 16 h; active compounds read low | activity change, % at 57.5 µM | actives 4.7% (n = 360,000) | AID 743279; in the data active = activity change below about -50%; inconclusive = mostly about -30% to -49%
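Secreted IL-1B measured by AlphaLISA bead assay after 16 h compound exposure of THP-1 cells; compounds (final up to 57.5 uM) added 1 h before LPS (250 ng/mL) and ATP (1.25 mM) stimulation; lower signal means less secretion.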
ATXN viability = reduces viability in counter-screen for ATXN expression inhibitors. S2 cells (HEK-293 line with an ATXN2-luciferase reporter) viability, CellTiter-Fluor protease fluorescence, 24 h. Potency, µM (top dose mostly 56.7 µM), actives largely listed as cytotoxic. actives 0.49% (n = 400,000). AID 651635; also: nearly all actives have a fitted effect of over 40% in size
DRD3 antagonist = antagonists of human D3 dopamine receptor | actives 2.5% (n = 360,000) | D3R cells, DiscoveRx beta-arrestin luminescence, antagonist mode; active compounds read low | P35462 | max response, negative = inhibition, %; in the data active = max response below about -50%; inconclusive = no clear call, values can overlap the other calls
Target sequence (P35462 whole entry, looked up): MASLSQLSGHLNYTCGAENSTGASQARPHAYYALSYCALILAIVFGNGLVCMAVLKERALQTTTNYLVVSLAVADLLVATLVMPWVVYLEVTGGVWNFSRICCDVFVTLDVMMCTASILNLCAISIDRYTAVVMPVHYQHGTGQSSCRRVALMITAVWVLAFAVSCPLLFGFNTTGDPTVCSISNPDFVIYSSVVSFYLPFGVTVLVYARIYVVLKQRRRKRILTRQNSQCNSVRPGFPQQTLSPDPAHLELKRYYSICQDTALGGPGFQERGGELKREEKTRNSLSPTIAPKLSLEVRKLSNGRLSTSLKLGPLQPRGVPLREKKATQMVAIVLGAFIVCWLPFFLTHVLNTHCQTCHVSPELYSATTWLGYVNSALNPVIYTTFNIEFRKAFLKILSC
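Cells expressing the human receptor were seeded at 1500 cells/well, incubated overnight at 37 degrees C in 5% CO2, then exposed to library compounds with dopamine controls for 90 minutes at 37 degrees C before luminescent detection.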
DRD3 agonist = agonists of human D3 dopamine receptor; D3R DiscoveRx beta-arrestin cells, luminescence, 90 min; max activation, %; actives 0.58% (n = 410,000); AID 652048; in the data active = max activation above about 30%
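Agonist-mode cell screen: cells plated at 1500/well and incubated overnight at 37 °C, then exposed to library compounds for 90 min at 37 °C. Detection reagent was added for 30–60 min at room temperature, and luminescence was read.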
ATXN2 expr inh = inhibitors of ATXN2 expression | HEK-293 ATXN2-luciferase reporter, luminescence, 24 h | Potency, µM (top dose mostly 57 µM), actives largely listed as inhibitors | actives 0.72% (n = 360,000) | AID 1745845; also: nearly all actives have a fitted effect of over 55% in size
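qHTS (up to 57 uM final) was run with 24 h compound exposure of reporter cells at 37 °C. Each well was multiplexed: SteadyGlo luminescence measured ATXN2-luciferase expression after a fluorogenic Gly-Phe-AFC viability readout (25 uM final).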
Integrin act MD = integrin-mediated muscular dystrophy alleviation activation; actives 0.064% (n = 350,000); AID 624291; alpha7betagal myoblasts, beta-gal FDG fluorescence, 48 h; Potency, µM (top dose mostly 38.3 µM), usual class: activators; also: nearly all actives have a fitted effect of over 60% in size
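Alpha7betagal+/- myoblasts (passage 13) were plated 16-24 hr, then exposed to compounds (1:260 dilution of DMSO stock) for 48 hours at 37C. After MPER lysis, β-galactosidase reporter activity was read as FDG fluorescence (ex 480/em 540) after 30 minutes.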
Large screens that a line does not name were inactive. Most compounds without a hit are left out; they make up all but 7% or so of the library. Unless noted, calls follow the shape of the dose curve; as a rule, active = well fitted curve in the direction sought with a large enough effect; inconclusive = small, poorly fitted or top-dose-only effect, or another doubt; inactive = no such curve, though single readings can be large; an effect the other way counts as inactive or inconclusive.

CC1CCN(CC(=O)Nc2cccc([N+](=O)[O-])c2)CC1	DRD3 antagonist -58
COc1ccccc1Cc1c(-c2ccc(OC)c(OC)c2)nc2ccc(C)cn12	ATXN viability 22µM (no result: Integrin act MD)
CCN(CC)CCn1c2c(c(SCC(=O)Nc3ccc(C)c(F)c3)nc1=O)CCC2	IL1B secr inh inconclusive
O=C(CN1CCN(c2ccccn2)CC1)NCCc1ccccc1	none
O=c1[nH]c(Cc2ccccc2)nc2ccccc12	none
NC(=O)c1c(-c2cccs2)csc1N	DRD3 antagonist -54
CC(C)(C)C1CCc2sc(C(=O)NNC(=O)CCl)cc2C1 (centres undefined)	IL1B secr inh -98, ATXN viability inconclusive, ATXN2 expr inh inconclusive
Cc1ccc(S(=O)(=O)N2CCN(c3ccccc3)CC2)cc1C(N)=O	DRD3 agonist 34.5
CC(C)(C)c1cc(NC(=O)Nc2ccc(-c3cn4c(n3)sc3cc(OCCN5CCOCC5)ccc34)cc2)no1	none (no result: IL1B secr inh, ATXN viability, DRD3 antagonist, DRD3 agonist, Integrin act MD)
O=C(NCCO)c1ccc(Cl)c(Cl)c1	none
CCN(CC)C(=O)C1CCN(Cc2cccc(OCc3ccccc3)c2)CC1	DRD3 antagonist -61
COc1cc(OC)c(OC)cc1CN1CCCC(C(=O)c2sccc2C)C1 (centres undefined)	DRD3 antagonist -93
Cc1ccc2nc(Nc3nc(CSc4nnc(C)s4)cc(=O)[nH]3)nc(C)c2c1	IL1B secr inh -88
O=[N+]([O-])c1ccc(Sc2nnnn2-c2ccccc2)nc1	IL1B secr inh -97, ATXN viability inconclusive, DRD3 antagonist inconclusive, ATXN2 expr inh inconclusive
Cc1cc(Br)ccc1NC(=O)CCSc1ccccc1	none
CCCCN1CC(c2nc3ccccc3n2CCCCOc2c(C)cccc2C)CC1=O (centres undefined)	ATXN viability inconclusive, ATXN2 expr inh 22.4µM (no result: IL1B secr inh, DRD3 antagonist, Integrin act MD)
O=C(NCCc1ccccc1)C(=O)NCC(c1ccc2c(c1)OCO2)N1CCOCC1 (centres undefined)	none (no result: IL1B secr inh, DRD3 antagonist, Integrin act MD)
CC(C)CC1C(=O)N(Cc2cn(Cc3ccco3)nn2)CCS(=O)(=O)N1Cc1ccc(-c2cccc(CO)c2)cc1 (centres undefined)	ATXN2 expr inh inconclusive (no result: ATXN viability)
CCc1ccc(NC(=O)C[n+]2cc(-c3ccc(C)cc3)n3c2CCC3)cc1	IL1B secr inh inconclusive, ATXN viability inconclusive, DRD3 antagonist inconclusive
C/C(Cc1ccccc1)=N\NC(=O)CNC(=O)c1ccccc1F	none
CC(C)CC1NC(=O)N(CC(=O)N2CCN(S(=O)(=O)c3ccc(Cl)cc3)CC2)C1=O (centres undefined)	none
CC(C)c1ccc(-c2cc(C(=O)N3N=C(C(F)F)CC3(O)C(F)F)c3ccccc3n2)cc1 (centres undefined)	IL1B secr inh -56, ATXN viability inconclusive
Cc1cc(C)nc(SCC(=O)Nc2nc(-c3ccccc3)c(-c3ccccc3)o2)n1	ATXN viability inconclusive, DRD3 agonist 33
CS(=O)(=O)Nc1ccc(C2=NN(C(=O)c3ccco3)C(c3ccc(F)cc3)C2)cc1 (centres undefined)	IL1B secr inh -79
Cc1ccc(C(=O)Nc2nnc([C@H]3C[C@H](O)[C@@H](CO)O3)s2)cc1	DRD3 antagonist -76.5 (no result: Integrin act MD)
CC1CCCN(c2ccc(C(=O)NCC3CCCO3)cn2)C1 (centres undefined)	none
O=C(NC1=NCCS1)C1COc2ccccc2O1 (centres undefined)	ATXN2 expr inh 2.51µM
CCOC(=O)c1c(C)n(C)c2ccc(OC)c(NC(=O)CCN3CCC(Cc4ccccc4)CC3)c12	DRD3 antagonist -120.4 (no result: ATXN2 expr inh)
CN(C)CCCn1c2c(c(SCC(=O)Nc3cccc4ccccc34)nc1=O)CCCC2	IL1B secr inh -97
COc1ccc(Br)cc1CC1C(=O)Nc2ccccc21 (centres undefined)	none (no result: IL1B secr inh, ATXN viability, DRD3 antagonist, ATXN2 expr inh, Integrin act MD)
O=C/C=C/c1c(-c2ccccc2)cc2oc3ccccc3cc1-2	IL1B secr inh -99, ATXN viability inconclusive, DRD3 antagonist -66, ATXN2 expr inh inconclusive
COCCCn1c(SCC(=O)NC2CCCCC2)nnc1-c1ccco1	none
Cc1cc(C)c2sc(NC(=O)C3=COCCO3)nc2c1	IL1B secr inh -58
COc1cc2c(cc1OC)C1CC(=O)C(CC(C)C)CN1CC2 (centres undefined)	none
CCOC(=O)c1cnc2ccc(OCC)cc2c1NCCN1CCOCC1	none
COc1ccc(C(=O)OCC(=O)Nc2cccc(S(=O)(=O)N3CCCCCC3)c2)cc1[N+](=O)[O-]	none
COCOc1ccc(/C=C/C(=O)c2c(O)cc(OCOC)cc2OCOC)cc1	IL1B secr inh inconclusive, DRD3 agonist 42.7
Cc1cc(F)c(F)c(C(=O)N2CCN(C)CC2)c1Cl	none
CCN(C(=O)c1cc2cccc(OC)c2oc1=O)c1ccccc1	none
CCO[C@H]1OC(C(=O)N2CCCCCCC2)=C[C@@H](c2csc3ccccc23)[C@@H]1CCCO	ATXN viability inconclusive, ATXN2 expr inh inconclusive
O=C(NCC1CC1)c1cc2c(c(-c3cccc(-c4ccccc4F)c3)n1)[C@H](CCO)N(C(=O)CC1CC1)C2	ATXN viability inconclusive (no result: Integrin act MD)
COC(=O)c1[nH]c2cc(OC)ccc2c1NC(=O)CCN1CCCC(C)(C)C1	IL1B secr inh inconclusive, DRD3 antagonist -56
COc1cccc(C(=O)NNC(=O)CCN2CCN(c3ccccc3)CC2)c1	DRD3 antagonist inconclusive
COc1ccc(/C=N/Nc2nc(-c3cccnc3)nc3ccccc23)cc1OC	IL1B secr inh -51.7
Cc1nn2c(N3CCN(C4CCCC4)CC3)cc(C(C)(C)C)nc2c1-c1ccccc1	none
CCOCCCn1c(=N)c(C(=O)NCCN2CCOCC2)cc2c(=O)n3cccc(C)c3nc21	none (no result: ATXN viability)
O=C(N/N=C/c1cc2c(cc1Br)OCO2)c1ccccn1	none
CCOc1ccccc1N1CCN(CC(=O)Nc2ncc(C)s2)CC1	none
COc1ccccc1NC(=O)c1ccc(-c2nn(C)c(=O)c3ccccc23)cc1	IL1B secr inh -55.6, Integrin act MD inconclusive
O=[N+]([O-])c1ccc(Sc2ccc(Cl)c(Cl)c2)nc1	IL1B secr inh -58, ATXN2 expr inh inconclusive
COc1ccc(CCN(C)CC(O)COc2ccc(C(C)=O)cc2OC)cc1OC (centres undefined)	none
COc1ccc(/C=C/c2ccc(=O)n(Cc3ccccc3)n2)cc1	IL1B secr inh -155.8
CC(=O)c1sc(NC(=O)Cc2c(F)cccc2Cl)nc1C	none
CN1CCCN(C(=O)/C=C/c2ccc(Cl)cc2Cl)CC1	none (no result: ATXN viability, ATXN2 expr inh)
O=C(C[n+]1cccc(CNC(=O)c2ccc(OC(F)F)cc2)c1)Nc1cc(C(F)(F)F)ccc1Cl	IL1B secr inh inconclusive, DRD3 antagonist -64
CNC(=O)c1sccc1Oc1ccc(F)cc1[N+](=O)[O-]	none
CN(c1ccccc1)S(=O)(=O)c1cccc(C(=O)N2CCN(c3ccccn3)CC2)c1	none
COc1ccccc1COCC(O)CNCCc1ccc(C(F)(F)F)cc1 (centres undefined)	IL1B secr inh -78, ATXN2 expr inh inconclusive
C[C@H](O)[C@@H]1CN2CCc3c([nH]c4ccccc34)[C@@H]2C[C@@H]1N(C)C(=O)Nc1cc(Cl)cc(Cl)c1	DRD3 antagonist -50
NC(=S)NN=C1c2ccccc2-c2c(F)c(F)c(F)c(F)c21	IL1B secr inh -111, ATXN viability inconclusive, ATXN2 expr inh inconclusive
Cc1cc(C)c2c(=O)n3c(nc2c1)C(Cc1ccccc1)NC(=O)c1cccnc1-3 (centres undefined)	ATXN viability 10µM
